# The panel holds about 79,000 compounds, 15% with a hit somewhere; the sample as a whole holds those more often. Values without a mark were called inactive. Activity calls are given as the source filed them. No stated cut-off is given here; in the data, active means growth inhibition above about 70%; inactive means the rest.
# Assay: NCI Yeast Anticancer Drug Screen. Data for the bub3 strain (AID 167)
# Details: S. cerevisiae bub3 mutant strain, at 50.0 µM, stronger effect = higher value
# How it was run: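 Screening used yeast with an engineered genetic alteration affecting cell cycle control. Compound-exposed cultures were compared with vehicle cultures, and reduced growth was taken as inhibition.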
row,SMILES,growth inhibition
1,NS(=O)(=O)c1ccc(N=Cc2c3ccccc3nc3cc(Cl)ccc23)cc1,27.6%
2,Nc1ccc(O)c(=O)cc1,76.6% (active)
3,Oc1ccc[nH]c1=S,74.5% (active)
4,COc1cccc2c1C(=O)c1c(O)c3c(c(O)c1C2=O)C[C@@](O)(/C(C)=N/NC(=O)c1ccc(Cl)c(Cl)c1)C[C@@H]3OC1CC(N)C(O)C(C)O1 (some centres not stated),98.5% (active)
5,O=C1c2ccccc2C(=O)c2c1ccc(O)c2O.[Cu],93.6% (active)
6,CCC(=O)C(C(=O)CC)c1c(OC(=O)c2ccccc2)ccc(O)c1C(=O)OC,42.8%
7,CC(C)CCCC(C)C1CCC2(C)C3=CCC4C(C)(CCC(O)C4(C)C)C3=CCC12C (configuration not stated),93.3% (active)
8,CCNC(=O)COc1ccc(Cl)cc1Cl,-29.4%
9,CCN1CCC(O)(/C=C/c2ccc(Cl)c(Cl)c2)C(C(=O)/C=C/c2ccc(Cl)c(Cl)c2)C1 (configuration not stated),99% (active)
10,Nc1ccc(-c2ccc(N)cc2S(=O)(=O)O)c(S(=O)(=O)O)c1,1.8%
11,COc1ccc2c(c1)CCc1c(-c3noc4c3CCc3cc(OC)ccc3-4)noc1-2,-7.75%
12,Cc1ccc(NC(=S)N(CCC#N)C2CCCCC2)cc1C,1.85%
13,COc1ccc2c(c1)CC1c3c(ccc(OC)c3O)CC2N1C (configuration not stated),92% (active)
14,CCN(CC)CCCC(C)Nc1c2ccccc2nc2c(C)cc(Br)cc12 (configuration not stated),36.9%
15,O=C(O)c1cc2ccc3cccc4ccc(c1)c2c34,88.4% (active)
16,CCOC(=O)NC(=S)Nc1ccsc1,24.8%
17,CC(C)CCC(C)(C)c1cc(O)ccc1O,98.8% (active)
18,COc1ccc(C(c2cc3c(cc2O)OCO3)N2CCOCC2)c(OC)c1OC (configuration not stated),98.7% (active)
19,CCOC(=O)C1=C(C)NC(C)=C(C(=O)OCC)C1c1c(-c2ccccc2)noc1C,0.85%
20,O=C(CCl)Oc1ccc(Sc2ccc(OC(=O)CCl)cc2)cc1,99.4% (active)
21,Nc1ccc2[nH]c3ccccc3c2c1,25.2%

# Assay: NCI Yeast Anticancer Drug Screen. Data for the mlh1 rad18 strain (AID 175)
# Details: S. cerevisiae mlh1 rad18 strain growth inhibition; at 5.0 µM (retest, dose inferred, filed as 0.5); stronger effect = higher value
# How it was run: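 Test agents were incubated with a yeast strain of defined genotype (DNA damage repair defect). Inhibition of growth was derived by comparison with vehicle-exposed cultures.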
row,SMILES,growth inhibition
1,CCCCCCCCCCCCCCCBr,5%
2,CCCCCCCCCCCC(=O)OCC(C)C,-16%
3,O[Si](O)(c1ccccc1)c1ccccc1,12%
4,O=C(c1ccccc1)C(C(=O)c1ccccc1)c1ccc2ccccc2n1,-2%
5,O=C1C=CC(=O)N1c1ccccc1[N+](=O)[O-],98% (active)
6,CCCCCCCCCCCC(O)=C1C(=O)CC(O)CC1=O (configuration not stated),46%
7,OCCc1cccc2ccc3ccccc3c12,2%
8,O=C1C(=O)C(Cl)=C(Cl)C(Cl)=C1Cl,-7%
9,O=C1C=CC2C(=O)c3ccccc3C(=O)C2=C1 (configuration not stated),4%
10,O=C(N(c1ccc(Cl)cc1)c1ccc(Cl)cc1)C(Cl)(Cl)Cl,38%
11,COc1cccc2c1S(=O)(=O)C(c1ccccc1)=CC2=O,69%
12,COc1cc(-c2nn3c(=O)n(-c4ccc(Cl)cc4)c(=O)nc3s2)cc(OC)c1OC,-2%
13,O=[N+]([O-])C1(CO)COC(CCc2ccccc2)OC1 (configuration not stated),0%
14,COc1ccc(C(=O)CCc2c[nH]c3ccccc23)c(O)c1,-9%
15,CC/C(=C(\CC)c1ccc(OCCN2CCOCC2)cc1)c1ccc(OCCN2CCOCC2)cc1,30%
16,CCCCCCCCCCCN1C(=O)c2ccccc2S1(=O)=O,0%
17,CCCCCCCCCCCC(=O)NN,8%
18,CCN1CCC(O)(/C=C/c2ccccc2)C(C(=O)/C=C/c2ccccc2)C1 (configuration not stated),19%
19,NC(=S)NNCCC(=O)Nc1ccccc1C(F)(F)F,-2%
20,NS(=O)(=O)c1ccc(N=Cc2c3ccccc3nc3cc(Cl)ccc23)cc1,17%
21,Nc1ccc(O)c(=O)cc1,-2%
22,Oc1ccc[nH]c1=S,23%
23,COc1cccc2c1C(=O)c1c(O)c3c(c(O)c1C2=O)C[C@@](O)(/C(C)=N/NC(=O)c1ccc(Cl)c(Cl)c1)C[C@@H]3OC1CC(N)C(O)C(C)O1 (some centres not stated),33%
24,O=C1c2ccccc2C(=O)c2c1ccc(O)c2O.[Cu],66%
25,CCC(=O)C(C(=O)CC)c1c(OC(=O)c2ccccc2)ccc(O)c1C(=O)OC,-3%
26,CC(C)CCCC(C)C1CCC2(C)C3=CCC4C(C)(CCC(O)C4(C)C)C3=CCC12C (configuration not stated),21%
